# PubChem BioAssay (NCATS)
# Inconclusive results are not listed. Calls of active or inactive are those of the source. Unless noted, calls come from the whole dose curve; as a rule, active = well fitted curve in the direction sought with a large enough effect; inconclusive = small, poorly fitted or top-dose-only effect, or another doubt; inactive = no such curve, though single readings can be large; an effect the other way counts as inactive or inconclusive.
# Legend:
# [1] = qHTS profiling of the MIPE4 collection as inhibitors of Plasmodium falciparum (3D7) proliferation (AID 743344; call rule not given here;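 note: scaled between DMSO vehicle wells and 0.29 µM artemisinin as full inhibition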); details: P. falciparum 3D7 in erythrocytes, SYBR Green DNA fluorescence, 72 h; at 28.5 µM unless noted
# Method in brief: (§1)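 Erythrocytes infected with P. falciparum (0.3% parasitemia, 2.5% hematocrit) incubated with compounds 72 h at 37 C, 5% CO2. Lysis with saponin/Triton buffer containing SYBR Green I, overnight at room temperature in the dark; DNA fluorescence (485/535 nm) normalised to 0.29 uM artemisinin and DMSO.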
# [2] = qHTS profiling of the MIPE4 collection as inhibitors of Plasmodium falciparum (DD2) proliferation (AID 743345; call rule not given here); details: P. falciparum Dd2 in erythrocytes, SYBR Green DNA, 72 h; at 28.5 µM unless noted
# Method in brief: as §1
# [3] = qHTS profiling of the MIPE4 collection as inhibitors of Plasmodium falciparum (DD2) proliferation (Rep 2) (AID 743346; call rule not given here); details: P. falciparum Dd2 in erythrocytes, SYBR Green DNA, 72 h; at 28.5 µM unless noted
# Method in brief: as §1
# [4] = qHTS profiling of the MIPE4 collection as inhibitors of Plasmodium falciparum (HB3) proliferation (AID 743347; call rule not given here;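 note: plate controls were DMSO vehicle wells for no effect and artemisinin wells for full effect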); details: P. falciparum HB3 in erythrocytes, SYBR Green DNA, 72 h; at 28.5 µM unless noted
# Method in brief: as §1
# [5] = High-throughput drug toxicity screening in the BPDCN cell line Gen2.2 (AID 1224824; call rule not given here;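 note: cells exposed to compounds for 48 h before reading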); details: Gen2.2 BPDCN cells; at 45.8 µM (top of the series) unless noted
# Method in brief: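 CellTiter-Glo luminescence read after 48 h compound exposure at 37 C defines viability; percent activity set with DMSO as 100% and bortezomib (9.2 uM final) as 0%. 500 exponentially growing cells per well, RPMI plus 10% FBS.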
# [6] = qHTS assay for measurement of the activity of small molecule inhibitors on Zika virus induced Caspase-3 activity in human iPSC derived neural progenitor cells (hNPCs) (AID 1224857); note: nearly all actives have a fitted effect of over 65% in size; note: potency is the fitted concentration of half-maximal effect
# Method in brief: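 After overnight (16–20 h) culture at 350 cells/well, hNPCs get compound, then ZIKV 2 FFU/cell one hour later. Six hours on, Caspase-Glo 3/7 is added and luminescence measured.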
# [7] = qHTS assay for measurement of the activity of small molecule inhibitors on Zika virus induced Caspase-3 activity in human astrocytoma cells (AID 1224859); note: potency is the fitted concentration of half-maximal effect
# Method in brief: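 Inhibition of Zika-induced caspase-3/7 activity: SNB-19 cells, 1 h compound pretreatment, ZIKV 2 FFU/cell for 6 h at 37 C, Caspase-Glo luminescence read-out.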
# [8] = qHTS Screen of the MIPE 4.0 Collection Against Ewings Sarcoma (TC71) (AID 1259253); note: nearly all actives have a fitted effect of over 40% in size; note: potency is the fitted concentration of half-maximal effect
# Method in brief: (§2)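 After a 4 h attachment period in RPMI/5% FBS, cells were pin-dosed with test compounds; DMSO served as negative and 9.2 uM bortezomib (final) as positive control. Luminescent CellTiter-Glo signal at 48 h defined viability.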
# [9] = qHTS Screen of the MIPE 4.0 Collection Against Ewings Sarcoma (EW8) (AID 1259255); note: nearly all actives have a fitted effect of over 35% in size; note: potency is the fitted concentration of half-maximal effect;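 for viability: 100% = DMSO-treated cells and 0% = medium-only wells without cells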
# Method in brief: as §2
# [10] = qHTS Screen of the MIPE 4.0 Collection Against Ewings Sarcoma (TC32) (AID 1259256); note: nearly all actives have a fitted effect of over 45% in size; note: potency is the fitted concentration of half-maximal effect
# Method in brief: as §2
# [11] = qHTS Screen of the MIPE 4.0 Collection Against Ewings Sarcoma (RDES) (AID 1259252); note: nearly all actives have a fitted effect of over 35% in size; note: potency is the fitted concentration of half-maximal effect
# Method in brief: as §2
# [12] = qHTS profiling for inhibitors of Plasmodium falciparum (DD2) proliferation (AID 743323; call rule not given here); details: lower = more inhibition; at 28.7 µM (top of the series) unless noted
# Method in brief: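 SYBR Green fluorescence (ex 485, em 535 nm) of lysed cultures gives parasite DNA content; wells normalized to artemisinin (0.29 uM) and DMSO controls. Infected red cells: 0.3% parasitemia, 2.5% hematocrit, 72 h, 37 C.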
# [13] = qHTS profiling for inhibitors of Plasmodium falciparum (HB3) proliferation (AID 743324); details: Plasmodium falciparum HB3 blood-stage proliferation; at 28.7 µM (top of the series) unless noted;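 note: 100% = DMSO vehicle wells and 0% = artemisinin-treated control wells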
# Method in brief: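 P. falciparum HB3 grown in erythrocytes (0.3% parasitemia, 2.5% hematocrit final) with compound for 72 h at 37 C, 5% CO2. Parasite DNA detected by SYBR Green after saponin/triton lysis overnight; normalized to 0.29 uM artemisinin and DMSO.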
# [14] = Identifying Small Molecule Inhibitors of Pancreatic Cancer Stem Cells (Panc1, Adherent) (AID 1259362); details: Potency: viability; note: potency is the fitted concentration of half-maximal effect
# Method in brief: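 After a 4 h attachment period, compounds were pinned into wells and cultures held 48 h under standard incubator conditions. Viability was then measured as CellTiter-Glo luminescence following 10 min at room temperature.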
SMILES,"parasite growth, % of DMSO control [1] [%]","parasite growth remaining, % of DMSO control (lower = more inhibition) [2] [%]","parasite growth, % of control (lower = inhibition) [3] [%]","growth, % of control [4] [%]","cell viability, % of control (lower = more cytotoxic) [5] [%]",Potency [6],Potency [7],Potency [8],Potency [9],Potency [10],Potency [11],"activity, percent of control [12] [%]","remaining proliferation (% of control), lower = more inhibition [13] [%]",Potency [14]
O=C(C=Cc1ccc(O)cc1)c1ccc(O)cc1O,19.6,52.6,39.1,15.1,1.49,1660 nM (active),2090 nM (active),14800 nM (active),20900 nM (active),16600 nM (active),–,–,–,–
CN1CCC(COc2cnc(-c3cccc(Cn4nc(-c5cccc(C#N)c5)ccc4=O)c3)nc2)CC1,10.4,10.5,15.3,4.54,92.7,inactive,inactive,13200 nM (active),–,20900 nM (active),7430 nM (active),–,–,–
O=C(Nc1cccc(Cl)c1)Nc1ncc(CCNc2ncnc3ccsc23)s1,15.2,–,39,5.75,122,–,inactive,–,235 nM (active),296 nM (active),1180 nM (active),4.65,-0.601,18700 nM (active)
Cc1nc2c([nH]1)CCN(C(=O)c1ccc(NC(=O)c3ccccc3-c3ccccc3)cc1)c1ccccc1-2,5.23,8.18,13.3,9.61,48.7,inactive,inactive,–,–,inactive,inactive,–,–,–
C[C@@H]1[C@H](O)[C@@H](C)C=CC=CC=CC=CC=CC=CC=C[C@H](O[C@@H]2O[C@H](C)[C@H](O)[C@H](N)[C@@H]2O)C[C@@H]2O[C@](O)(C[C@@H](O)C[C@@H](O)[C@H](O)CC[C@@H](O)C[C@@H](O)CC(=O)O[C@H]1C)C[C@H](O)[C@@H]2C(=O)O,16.7,9.78,–,29.7,485,inactive,inactive,372 nM (active),–,743 nM (active),105 nM (active),–,–,–
O=c1[nH]c(=O)n([C@H]2C[C@@H](O)[C@@H](CO)O2)cc1C(F)(F)F,62.3,62,91.9,36.7,118,inactive,inactive,1870 nM (active),–,1320 nM (active),5260 nM (active),–,–,–
CN[C@@H]1[C@@H](O)[C@@H](O[C@@H]2[C@@H](O)[C@H](O[C@H]3O[C@H](CN)[C@@H](O)[C@H](O)[C@@H]3O)[C@@H](N)C[C@@H]2NC(=O)[C@@H](O)CN)OC[C@]1(C)O,94,99.3,–,53.1,111,inactive,inactive,inactive,inactive,inactive,–,–,–,–
CC[C@H]1OC(=O)[C@H](C)[C@@H](O[C@H]2C[C@@](C)(OC)[C@@H](O)[C@H](C)O2)[C@H](C)[C@@H](O[C@@H]2O[C@H](C)C[C@H](N(C)C)[C@H]2O)[C@](C)(O)C[C@H](C)C(=NOCOCCOC)[C@H](C)[C@@H](O)[C@]1(C)O,53.1,62.4,47.3,82.6,129,inactive,inactive,inactive,inactive,–,inactive,–,–,–
